Hits are enriched below; roughly 6.9% of the tested compounds scored in any of these assays.
KB-V1 cytotox – KB-V1 MDR subline cytotoxicity. hit rate 3.4% among 400,000. Potency, µM (top dose mostly 46.1 µM), hits mostly cytotoxic. KB-V1 MDR cells viability, CellTiter-Glo, 72 h. AID 1347076; further: potency means the concentration at half of the fitted maximal effect; on the % scale 0 is the no-effect control and ±100 the full control effect; nearly all actives have a fitted effect of over 60% in size
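KB-V1, DMEM (no phenol red) + 10% FBS; cpd pin-transferred, titration series; 72 h, 37 degrees C; CellTiter-Glo, luminescence. Data normalized, curve-fit.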
Giardia killer – Giardia lamblia killing; activity change, % at 7.66 µM, hits read low; Giardia lamblia trophozoite viability; hit rate 0.15% among 340,000; in the data active means activity change below about -80%; inconclusive means between about -30% and that limit;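 further: parasites exposed to compound for two days anaerobically before the ATP read; on the % scale 0 is the no-effect control and ±100 the full control effect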
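ATP-content bioluminescence gauges trophozoite survival. Cells (100/well) receive compound and incubate anaerobically for 48 hrs at 37 deg C; detection reagent follows for 15-30 min at room temperature.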
KB-3-1 cytotox – kills parental KB-3-1 adenocarcinoma cells. hit rate 1.4% among 400,000. Potency, µM (highest dose often 46.1 µM), most hits filed as cytotoxic. KB-3-1 viability, CellTiter-Glo ATP luminescence, 72 h; further: potency means the concentration at half of the fitted maximal effect; on the % scale 0 is the no-effect control and ±100 the full control effect; nearly all actives have a fitted effect of over 60% in size
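Cytotoxicity in the drug-sensitive parental line KB-3-1 was scored as loss of CellTiter-Glo luminescence following 72 h incubation with compound. Values come from curve fitting of normalized concentration-response data.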
SW480 rereplic – DNA re-replication induction in SW480 cells | SW480 DNA re-replication, Hoechst DNA content imaging, 48 h | Potency, µM (series often up to 46.1 µM), without a hit: at the top dose re-replication activation, hits mostly activators | hit rate 1.8% among 340,000 | AID 624297; further: potency means the concentration at half of the fitted maximal effect; % of control where 0% means no effect; nearly all actives have a fitted effect of over 55% in size
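Image-based read-out: total Hoechst fluorescence of nuclei (405 nm excitation, 500-530 nm emission), with hits raising the fraction of high-intensity nuclei. SW480 colon cells incubated 48 hr with compounds at 37 C.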
MCF10A rereplic – induces DNA re-replication in MCF 10a normal breast cells; AID 624296; Potency, µM (highest dose often 46.1 µM), for the others: at the highest dose activity, positive = re-replication, most hits filed as activators; MCF 10A DNA re-replication, Hoechst nuclear intensity, 48 h; hit rate 2.9% among 350,000; further: potency means the concentration at half of the fitted maximal effect; % of control where 0% means no effect; nearly all actives have a fitted effect of over 50% in size
ASM inhibitor – blocks human secretory acid sphingomyelinase; P17405; placental ASM, HMU-PC fluorogenic substrate, 60 min; Potency, µM (doses to about 57.5 µM), without a hit: at the top dose activity change, negative = inhibition, most hits filed as inhibitors; hit rate 0.006% among 340,000; AID 504937; further: potency means the concentration at half of the fitted maximal effect
Target sequence (P17405 47-631 limits assumed): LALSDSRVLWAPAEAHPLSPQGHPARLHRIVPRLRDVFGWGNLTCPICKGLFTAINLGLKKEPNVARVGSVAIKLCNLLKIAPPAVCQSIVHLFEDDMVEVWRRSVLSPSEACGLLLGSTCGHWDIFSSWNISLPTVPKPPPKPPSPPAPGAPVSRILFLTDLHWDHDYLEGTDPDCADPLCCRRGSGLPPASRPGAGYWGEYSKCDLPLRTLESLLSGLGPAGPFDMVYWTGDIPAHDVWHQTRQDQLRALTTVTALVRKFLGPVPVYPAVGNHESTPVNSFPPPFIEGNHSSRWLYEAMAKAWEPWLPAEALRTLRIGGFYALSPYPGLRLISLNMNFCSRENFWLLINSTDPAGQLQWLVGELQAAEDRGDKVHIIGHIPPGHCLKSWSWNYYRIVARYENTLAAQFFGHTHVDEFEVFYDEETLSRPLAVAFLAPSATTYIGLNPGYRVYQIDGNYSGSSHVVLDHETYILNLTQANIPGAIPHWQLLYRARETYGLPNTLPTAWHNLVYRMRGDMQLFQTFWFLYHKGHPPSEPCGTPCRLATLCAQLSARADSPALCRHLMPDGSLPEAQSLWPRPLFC
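Human placenta-derived ASM enzyme was preincubated with compound for 10 minutes at room temperature, then given fluorogenic substrate HMU-PC0 (9 uM final) for 60 minutes at 37 °C; a pH 10 stop preceded fluorescence reading at Ex 386/Em 447 nm.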
Numbers without * were called inactive; i = inactive; ? = inconclusive; · = not tested or not shown. Unless noted, the call rests on the fitted dose curve; in most records, active means well fitted curve in the direction sought with a large enough effect; inconclusive means small, poorly fitted or top-dose-only effect, or another doubt; inactive means no such curve, though single readings can be large; an effect the other way counts as inactive or inconclusive.

SMILES	KB-V1 cytotox	Giardia killer	KB-3-1 cytotox	SW480 rereplic	MCF10A rereplic	ASM inhibitor
CCOCCOC(=O)c1[nH]c2c(c1C)C(=O)CC(c1cccs1)C2 (configuration not stated)	1.2µM*	-9	0.92µM*	1.2µM*	?	-4%
CCSc1ncc(Cl)c(C(=O)Nc2sc(C(C)=O)c(C)c2C(=O)OC)n1	i	·	?	·	·	·
CN(Cc1ccccc1)c1nc(N)c([N+](=O)[O-])c(NCc2ccccc2)n1	18µM*	-12	?	-2%	?	-14%
Cc1ccc(N(CC(=O)Nc2cc(Cl)ccc2Oc2ccccc2)S(C)(=O)=O)cc1C	21µM*	-6	?	0%	2%	-6%
O=C(CSc1nc2c(c(=O)[nH]1)CN(Cc1ccc(F)cc1)CC2)Nc1cccc(C(F)(F)F)c1	i	·	i	·	·	·
C=Cc1ccc(Cn2c(C)c(C(=O)NCc3cccc(C)c3)sc2=O)cc1	?	·	i	·	·	·
O=C(CN(Cc1ccccc1)S(=O)(=O)c1ccccc1)N/N=C/c1ccccc1[N+](=O)[O-]	23µM*	-4	i	2%	14%	-7%
O=C(c1ccccc1)c1ccc(NCCCn2ccnc2)c([N+](=O)[O-])c1	5.2µM*	-14	?	-5%	25%	-10%
COc1ccc(N2C(=O)C3CC(C)=C(C)CC3C2=O)c(OC)c1 (configuration not stated)	i	4	i	9%	-3%	-1%
CC(C(=O)NCc1cccc(Br)c1)n1ncn2cccc2c1=O (configuration not stated)	i	·	i	·	·	·
COc1cccc(C(=O)c2sc(NC(C)C)nc2N)c1	?	17	16µM*	?	5.8µM*	-3%
CC(C)N1CCN(Cc2ccc(OCc3ccccc3)cc2)CC1CCO (configuration not stated)	?	-11	i	?	9%	5%
COc1cc(/C=C/C(O)=C/C(=O)/C=C/c2ccc(O)cc2)ccc1O	i	-6	?	?	18µM*	-24%
Cc1ccccc1CS(=O)(=O)CCC(=O)NCCCN1CCN(c2ccccc2F)CC1	i	-21	i	-1%	?	0%
O=C(NNc1c2ccccc2nc2ccccc12)c1ccc(O)cc1O	i	9	i	2%	-16%	59%
CCc1c(C(=O)NC2CCCCC2)[nH]c(C)c1C(C)=O	18µM*	9	i	-19%	14%	3%
O=C1CN(C(=O)COC(=O)c2c(F)cccc2Cl)c2ccccc2N1	?	-14	i	-3%	-1%	1%
COc1ccc(C(=O)NCCn2cc(SCC(=O)NCC3CCCO3)c3ccccc32)cc1 (configuration not stated)	i	-3	i	10%	?	-3%
O=C(Nc1cccc(NC(=O)c2cccs2)c1)c1ccc([N+](=O)[O-])o1	?	-89*	16µM*	?	19%	-4%
COC(=O)C1=C(CN2CCN(C)CC2)NC(=O)NC1c1cc(C)ccc1C (configuration not stated)	i	-2	i	1%	1%	2%
Cc1cc(C)n2nc(SCc3nnc(SCc4ccccc4)s3)nc2n1	13µM*	0	i	-1%	-1%	-3%
Cc1ccc(SCc2cc(=O)[nH]c(Nc3nc(C)c4ccc(C)cc4n3)n2)cc1	i	-15	i	-3%	1%	-12%
O=C1c2ccccc2NC(c2ccc(Br)s2)N1O (configuration not stated)	?	7	?	23%	23µM*	-2%
C[C@H](CO)N1C[C@H](C)[C@@H](CN(C)C(=O)NC2CCCCC2)Oc2ccc(NC(=O)CCC(F)(F)F)cc2C1=O	i	-2	i	?	9%	-5%
Cn1c(=O)cc(SCC(=O)NCc2ccc(F)cc2)c2cc(Cl)ccc21	?	·	i	·	·	·
Cc1c(C(=O)NCc2ccc(Cl)cc2)sc2nc3n(c(=O)c12)CCCCC3	?	·	i	·	·	·
O=[N+]([O-])c1cc(-n2cnnn2)ccc1N1CCC(Cc2ccccc2)CC1	23µM*	0	i	?	24%	-23%
